Test systems include SK-MEL-2 melanoma; SN12C renal; UO-31 renal; TK-10 renal; ACHN renal; CAKI-1 renal; A498 renal; CCRF-CEM leukemia; RPMI-8226 leukemia; OVCAR-8 ovarian; OVCAR-5 ovarian; OVCAR-4 ovarian; SK-OV-3 ovarian; IGROV1 ovarian; OVCAR-3 ovarian; HS 578T breast; NCI/ADR-RES ovarian; MOLT-4 leukemia; SR leukemia.
Holding throughout (assay): NCI-60 one-dose screen, 48 h (100 = growth as untreated, 0 = no growth, -100 = all killed)
Common to all, as to settings: 10 µM unless noted

The panel holds about 83,000 compounds, 20% with a hit somewhere; the sample as a whole holds those more often.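 Single-dose data. Exposure time 48 hours. Values below 10 considered active.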 Unmarked numbers belong to inactive results. Activity calls are given as the source filed them.

As to `Clc1cnc(Nc2ccc(OCCN3CCCC3)cc2)nc1NCc1ccco1`, the growth in the test with SK-MEL-2 melanoma is -10.3% (active); in the test with SN12C renal, 5.92% (active); in the test on UO-31 renal, -3.47% (active); with TK-10 renal it was 9.62% (active); in the test with ACHN renal it was -10.2% (active); with CAKI-1 renal, 10%. The growth in the test on A498 renal is 17.6%; with CCRF-CEM leukemia, 7.04% (active); with RPMI-8226 leukemia it was 6.95% (active); in the test with OVCAR-8 ovarian it was 20.2%; in the test on OVCAR-5 ovarian, 8.69% (active); with OVCAR-4 ovarian, 51.6%. Further, the growth in the test with SK-OV-3 ovarian is 57.8%; with IGROV1 ovarian it was 15.7%; with OVCAR-3 ovarian, 28.8%; with HS 578T breast, 31.4%; with NCI/ADR-RES ovarian, 18.5%.
`CNC(=O)NCC1OC(n2cnc3c(NC(=O)Nc4ccccc4)ncnc32)C2OC(C)(C)OC12` (stereo not given): the growth in the test on SK-MEL-2 melanoma is 104%; in the test on SN12C renal, 94.7%; in the test on UO-31 renal, 73.7%; in the test with TK-10 renal, 134%; with ACHN renal it was 105%; in the test on CAKI-1 renal it was 72.6%. Moreover, the growth in the test on A498 renal was 87.2%; with MOLT-4 leukemia, 103%; in the test on RPMI-8226 leukemia, 87.2%; in the test on OVCAR-8 ovarian, 100%; with OVCAR-5 ovarian it was 109%; in the test with OVCAR-4 ovarian, 89.6%. Further, the results for the growth with SK-OV-3 ovarian, in the test on HS 578T breast and in the test on NCI/ADR-RES ovarian were 79.3%, 102% and 101%, respectively.
Take `CCOc1cccnc1/C=N/NC(N)=S`: the growth was 52.2% in the test with SK-MEL-2 melanoma; 53.5% with SN12C renal; 9.56% (active) in the test on UO-31 renal; 66% in the test on TK-10 renal; 35.7% with ACHN renal; 29% in the test with CAKI-1 renal. The growth in the test on A498 renal is 3.97% (active); in the test on CCRF-CEM leukemia it was 17.4%; with MOLT-4 leukemia it was 7.07% (active); in the test on SR leukemia, 6.35% (active); in the test with RPMI-8226 leukemia it was 49.9%; in the test with OVCAR-8 ovarian it was 43.7%. The growth in the test with OVCAR-5 ovarian is 66.2%; with OVCAR-4 ovarian it was 26.5%; in the test on SK-OV-3 ovarian, 42.7%; with IGROV1 ovarian, -7.7% (active); with OVCAR-3 ovarian, 22.2%; in the test on HS 578T breast it was 60.4%. Besides, the growth in the test on NCI/ADR-RES ovarian was 48.8%.
Turning to `CC(C)(C)c1ccc(C(=O)Nc2sc3c(c2C(N)=O)CCC(=O)C3)cc1`, the growth was 2.34% (active) with SK-MEL-2 melanoma; -1.37% (active) with SN12C renal; -99.6% (active) with UO-31 renal; -33.9% (active) in the test on TK-10 renal; -98.6% (active) in the test with ACHN renal; -74.9% (active) in the test with CAKI-1 renal. Besides, the growth is 1.49% (active) in the test on CCRF-CEM leukemia; 4.19% (active) with MOLT-4 leukemia; 11.1% in the test on SR leukemia; 8.88% (active) with OVCAR-8 ovarian; 12.3% in the test with OVCAR-5 ovarian; -91.1% (active) with OVCAR-4 ovarian. The growth was -21.6% (active) in the test on IGROV1 ovarian, -78.8% (active) with OVCAR-3 ovarian, -12% (active) with HS 578T breast and -0.603% (active) in the test with NCI/ADR-RES ovarian.
For `Nc1ccc2c(S(=O)(=O)O)ccc(S(=O)(=O)O)c2c1`, the growth was 103% in the test on SK-MEL-2 melanoma; 95.3% with SN12C renal; 81.6% with UO-31 renal; 108% in the test on TK-10 renal; 96.4% with ACHN renal; 95.6% in the test on CAKI-1 renal. Further, the growth is 116% in the test on A498 renal; 56.5% in the test with CCRF-CEM leukemia; 80.3% with MOLT-4 leukemia; 83.4% in the test on SR leukemia; 95.7% in the test on RPMI-8226 leukemia; 91.6% in the test on OVCAR-8 ovarian. For the same molecule, the growth with OVCAR-4 ovarian is 99.9%; with SK-OV-3 ovarian it was 95.6%; with OVCAR-3 ovarian, 117%.
On to `CCCCNC(=O)c1cc(NCc2cc(O)ccc2O)ccc1O`, for which the growth in the test with SK-MEL-2 melanoma was 93.6%; in the test on SN12C renal it was 89.7%; with UO-31 renal, 57%; in the test with TK-10 renal it was 101%; with ACHN renal, 89.4%; in the test on CAKI-1 renal, 87.3%. For the same molecule, the growth was 88.9% with A498 renal; 8.3% (active) in the test on CCRF-CEM leukemia; 61.5% with MOLT-4 leukemia; 41.1% in the test with SR leukemia; 19.3% with RPMI-8226 leukemia; 87.6% with OVCAR-8 ovarian. In addition, the growth was 107% with OVCAR-5 ovarian; 90.8% in the test with OVCAR-4 ovarian; 85.8% with SK-OV-3 ovarian; 98.4% in the test on IGROV1 ovarian; 54.2% in the test with OVCAR-3 ovarian; 88% in the test with HS 578T breast. The growth with NCI/ADR-RES ovarian is 95%.
`COc1ccc(C2CC(c3ccccc3)=NN2c2nc(C)c(C(C)=O)s2)cc1` (stereo not given): the growth was 98.4% in the test on SK-MEL-2 melanoma; 105% in the test with SN12C renal; 77.4% with UO-31 renal; 110% in the test on TK-10 renal; 95.5% in the test with ACHN renal; 86.6% in the test on CAKI-1 renal. Further, the growth was 96.3% with CCRF-CEM leukemia; 102% with MOLT-4 leukemia; 97.7% in the test with SR leukemia; 99% in the test with RPMI-8226 leukemia; 101% with OVCAR-8 ovarian; 105% in the test with OVCAR-5 ovarian. Also, the growth was 97.1% in the test with OVCAR-4 ovarian; 103% in the test on IGROV1 ovarian; 98.5% with OVCAR-3 ovarian; 93.3% with HS 578T breast; 102% in the test with NCI/ADR-RES ovarian.
Regarding `COc1cc2oc(-c3cccc(C(=O)Nc4ccc(C#N)cc4)c3)cc(=O)c2c(O)c1OC`, the growth in the test on SK-MEL-2 melanoma is 74.4%; in the test on SN12C renal, 64.9%; with UO-31 renal, 55.3%; with TK-10 renal it was 50.5%; in the test with ACHN renal it was 38.7%; in the test on CAKI-1 renal, 85.2%. Moreover, the growth in the test on A498 renal was 86.7%; in the test on CCRF-CEM leukemia, 88.5%; in the test on MOLT-4 leukemia it was 88.3%; in the test on SR leukemia, 62.2%; in the test on RPMI-8226 leukemia, 51.3%; in the test with OVCAR-8 ovarian, 29.1%. Further, the growth is 66.5% with OVCAR-5 ovarian; 11.7% in the test on OVCAR-4 ovarian; 84.6% with IGROV1 ovarian; 51.3% in the test on OVCAR-3 ovarian; 83.4% in the test on HS 578T breast; 51.2% with NCI/ADR-RES ovarian.
In the case of `COc1ccc(C(=O)/C=C/c2cc3c(c(OC)c2)OCC(=O)N3)cc1`, the growth with SK-MEL-2 melanoma was 110%; in the test with SN12C renal, 48.7%; with UO-31 renal it was 62.2%; with TK-10 renal it was 116%; with ACHN renal it was 46.3%; in the test with CAKI-1 renal it was 20.8%. For the same molecule, the growth was 94.3% in the test with A498 renal; 7.77% (active) in the test on CCRF-CEM leukemia; 6.17% (active) with MOLT-4 leukemia; 20.4% with SR leukemia; 5.42% (active) in the test with RPMI-8226 leukemia; 44.8% in the test with OVCAR-8 ovarian. Besides, the growth was 45.7% with OVCAR-5 ovarian; 53.7% in the test on OVCAR-4 ovarian; 103% in the test with SK-OV-3 ovarian; 80% in the test on IGROV1 ovarian; 2.27% (active) in the test on OVCAR-3 ovarian; 42.3% with HS 578T breast. The growth with NCI/ADR-RES ovarian is 36.7%.

Source of the values: PubChem BioAssay (NCI).
